High-throughput results as filed in PubChem.
Shiga inhibitor: inhibitors of Shiga toxin in Vero cells; Vero cells, Shiga toxin protein synthesis inhibition reporter; inhibition, % at 38.7 µM; 290,000 compounds, 9.2% hits; in the data active = inhibition mostly above about 28%, no sharp cut-off; inactive = mostly below about 43%; note: 0% is about no effect
Tb PYK inh: inhibitors of Trypanosoma brucei pyruvate kinase. Q57TT1. TbPYK enzyme, Kinase-Glo Plus ATP luminescence, 45 min. Potency, µM (top dose mostly 76.8 µM), for inactives: at the highest dose activity, negative = inhibition, hits mostly inhibitors. 410,000 compounds, 0.12% hits; note: potency is the fitted concentration of half-maximal effect; % is set by controls: 0 for no effect and ±100 for the full control effect; nearly all actives have a fitted effect of over 50% in size
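Quantitative HTS: titrated library compounds versus trypanosomal pyruvate kinase in TEA buffer (pH 7.2) containing KCl, MgCl2, BSA and Tween-20. Reactions were initiated with ADP, 130 uM final. Kinase-Glo Plus luminescence was read after 45 min at RT.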
LmPK inh: inhibitors of Leishmania mexicana pyruvate kinase. Q27686. purified LmPK, Kinase-Glo ATP luminescence, 1 h. Potency, µM (top dose mostly 57.5 µM), inactives show top-dose activity change, negative = inhibition, actives largely listed as inhibitors. 290,000 compounds, 0.37% hits; note: potency is the fitted concentration of half-maximal effect; % is set by controls: 0 for no effect and ±100 for the full control effect
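Screened at intermediate enzyme activity to detect both inhibitors and activators: LmPK at 0.1 nM, with a 0.5 nM enzyme column as activation reference. PEP 0.5 mM, ADP 0.1 mM; ATP detected by luminescence after 1 h.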
CHX counter: affects cycloheximide protein synthesis inhibition readout, counter-screen; cell reporter, cycloheximide protein synthesis inhibition counterscreen; max response, %; 300,000 compounds, 12% hits; AID 2314; in the data active = max response mostly above about 13%, no sharp cut-off; inactive = mostly below about 14%; note: read at 38.3 µM for the half of the compounds with a filed dose; 0% is about no effect
FBPA Giardia inh: blocks Giardia fructose-bisphosphate aldolase activity; A8B2U2; purified Giardia FBPA; Potency, µM (top dose mostly 59.6 µM), inactives show at the top dose activity, negative = inhibition, actives largely listed as inhibitors; 290,000 compounds, 0.71% hits; AID 2451; note: potency is the fitted concentration of half-maximal effect; % is set by controls: 0 for no effect and ±100 for the full control effect; nearly all actives have a fitted effect of over 55% in size
Target sequence (A8B2U2 whole entry, looked up): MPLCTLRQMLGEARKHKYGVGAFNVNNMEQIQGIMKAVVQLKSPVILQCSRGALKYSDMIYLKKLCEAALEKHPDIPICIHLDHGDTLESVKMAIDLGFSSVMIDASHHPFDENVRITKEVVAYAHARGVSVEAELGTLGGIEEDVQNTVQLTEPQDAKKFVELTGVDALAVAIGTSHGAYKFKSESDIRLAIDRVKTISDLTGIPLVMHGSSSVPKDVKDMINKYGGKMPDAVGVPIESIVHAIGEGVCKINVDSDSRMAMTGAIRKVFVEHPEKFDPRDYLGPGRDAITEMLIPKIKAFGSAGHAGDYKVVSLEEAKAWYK
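40 nM FBPA preincubated 10 min at RT with compound (up to 57.5 uM final), then substrate plus GAPDH/TPI/NAD/arsenate coupling and diaphorase/resazurin added. Fluorescence read after 20 min at RT, 525/598 nm.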
RE007 growth inh: less growth of the S. pombe RE007 Vpr strain; S. pombe RE007 Vpr strain, BacTiter-Glo ATP luminescence, 24 h; Potency, µM (highest dose often 92.2 µM), for the others: top-dose activity change, negative = less growth, most hits filed as inhibitors; 360,000 compounds, 0.21% hits; active = well fitted falling curve with a large enough effect; inconclusive = small, poorly fitted or top-dose-only effect; inactive = no such curve, though single readings can be large or run the other way; note: potency is the fitted concentration of half-maximal effect; % is set by controls: 0 for no effect and ±100 for the full control effect; nearly all actives have a fitted effect of over 50% in size
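Fission yeast RE007 carrying one integrated HIV-1 vpr copy, seeded at OD 0.01 in PMG+AL medium with 23 nL pinned compound. Grown 24 h at 30 degrees; viability read by BacTiter-Glo luminescence after 5 min.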
Starred values were filed as active, the others as inactive; ? = inconclusive; . = no result shown; [ ] = dose if it differs, or a comment. Shown is part of a subset that was picked to be rich in hits. Unless noted, calls come from the whole dose curve; as a rule, active = well fitted curve in the direction sought with a large enough effect; inconclusive = small, poorly fitted or top-dose-only effect, or another doubt; inactive = no such curve, though single readings can be large; an effect the other way counts as inactive or inconclusive.

SMILES	Shiga inhibitor	Tb PYK inh	LmPK inh	CHX counter	FBPA Giardia inh	RE007 growth inh
Cc1ccc(Cn2cc(C=O)c(-c3ccc(F)cc3)n2)cc1	31.4*	-8.7%	3.7%	23.2*	9.1%	-3.6%
O=C(/C=C/c1ccccc1Cl)Nc1ccc(Cl)cn1	48.1*	3.0%	12.7%	22.5	15.1%	-4.1%
Oc1cccc(C=Nc2cccc3ccccc23)c1O	5.2	?	-29.5%	2.3	?	-17.5%
Cc1ccc(N2C(=O)/C(=C\c3ccco3)SC2=S)cc1	63.9*	-7.5%	8.3%	21.4	-29.7%	0.2%
Clc1ccc(-c2nnc(N3CCOCC3)o2)cc1	90.3*	1.5%	-1.5%	30.9*	1.5%	6.6%
c1ccc(Nc2nnc(-c3cccc4ccccc34)o2)cc1	54.1*	0.2%	-0.4%	35.6*	-2.3%	18.2%
Clc1ccc(-c2nnc(-c3ccccc3)o2)c(Cl)c1	119.1	0.1%	-29.6%	51.4*	4.8%	-12.3%
c1ccc(-c2onc3c2CCCC3)cc1	70.6*	1.0%	2.9%	16.2*	-0.2%	-17.2%
CC(C)(C)N=Cc1cc(-c2ccccc2)sc1O	71.1*	-2.3%	-5.3%	38.2*	-2.1%	16.7%
CC(C)C[C@H](NC(=O)[C@H](Cc1ccccc1)NC(=O)CNC(=O)[C@@H](COC(C)(C)C)NC(=O)[C@@H](N)Cc1ccc(O)cc1)C(=O)N[C@H](C(=O)O)[C@@H](C)OC(C)(C)C	-3.3	.	.	-4.2	0.5%	.
Cn1cccc1-c1cc(C(=O)N/N=C/c2ccccc2Cl)[nH]n1	79.5*	3.3%	8.0%	20.4*	-4.4%	-0.6%
CCCOc1cccc(C(=O)NC(=S)Nc2ccccc2)c1	18.3	-9.0%	1.5%	5.1	-0.9%	-9.1%
Clc1ccc(-c2nnc(-c3ccc(Br)o3)o2)c(Cl)c1	30.1	4.9%	-1.8%	15.3*	3.5%	13.7%
COc1ccc(Cl)cc1C(=O)NCc1nc(-c2cccc(C)c2)no1	.	-12.7%	.	.	.	.
COc1cc(CNC(=O)C2CCCCN2S(=O)(=O)c2ccc(F)cc2)cc(OC)c1OC (centres undefined)	.	-3.9%	.	.	.	.
S=C(NCc1ccco1)Nc1cccc(Cl)c1	32.0*	-11.7%	5.0%	12.2	-1.3%	-17.2%
CCCn1c(CCCNC(=O)c2ccccc2OC)nc2ccccc21	.	-0.3%	.	.	.	.
CCCNC(=O)c1cnc2c(-c3ccc(OCC)c(OCC)c3)c(C)nn2c1-c1ccccc1	.	1.8%	.	.	.	.
CC(C)Oc1ccccc1/C=N/NC(=O)C1CC1	.	4.4%	.	.	.	16.1%
Fc1ccc(-c2nnc(-c3ccc(Cl)cc3Cl)o2)cc1	42.7*	0.5%	-13.8%	22.4*	0.4%	-10.5%
CC(=O)O[C@@H]1[C@@H](O)CN[C@@H]1Cc1ccccc1	-29.2	.	.	-13.4	1.6%	.
O=c1c2ccccc2sn1-c1ccc(S(=O)(=O)N2CCCCC2)cc1	.	?	.	.	.	1.5%
CCN1CCN(c2nc3ccccn3c(=O)c2C=O)CC1	-4.0	1.0%	-1.5%	-2.0	3.5%	0.5%
CCOC(=O)/C=C/C(=O)OCC(=O)Nc1ccc(Cl)cn1	15.5	-6.4%	8.8%	16.9	3.1%	?
CCOC(=O)c1ccc(NC(=O)Cc2coc3cc(C)cc(C)c23)cc1	.	7.1%	.	.	.	.
SMILES	Shiga inhibitor	Tb PYK inh	LmPK inh	CHX counter	FBPA Giardia inh	RE007 growth inh
Cc1cc(N2C(=O)CC(N3CCC(n4c(=O)[nH]c5ccccc54)CC3)C2=O)no1 (centres undefined)	10.3	-27.8%	-2.8%	2.3	-11.2%	?
CCOC(=O)c1nc(NNC(C)=O)sc1C	0.3	0.5%	4.5%	-1.3	-4.1%	11.5%
COc1ccc(NC(=O)CSc2nncn3c2cc2occc23)c(OC)c1	.	-2.4%	.	.	.	.
CN(C)C(=S)SC(=S)N(C)C	22.6	?	.	24.2	15.8µM*	.
COc1ccc(NC(=O)c2cc(-c3ccccc3O)no2)cc1	.	-6.4%	.	.	.	.
COc1ccc(CNC(=O)CN2C(=O)c3ccccc3C2=O)cc1	10.9	1.6%	-4.7%	8.0	1.1%	3.3%
CC1(O)C(=O)C=C2C=C(CCCCOCc3ccccc3)OC=C2C1=O (centres undefined)	.	.	.	.	-4.8%[12.9 µM]	.
CCN(CC)c1ccc(C(=O)N/N=C/c2ccccc2OC(F)F)cc1	28.0	-7.9%	-5.3%	25.7*	6.2%	14.1%
Fc1ccc(-c2nnc(-c3ccc(Cl)cc3)o2)cc1	46.5*	-2.0%	1.5%	17.9*	2.6%	12.5%
O=C(N/N=C/c1ccccc1Cl)c1ccc(F)cc1	72.1*	0.9%	-10.1%	56.3*	?	0.2%
O=C(/C=C/c1ccc2c(c1)OCO2)Nc1ccc(Cl)cn1	77.8*	-5.9%	1.1%	34.2*	-3.9%	23.7%
Cn1c(SCC(=O)c2ccc(F)cc2)nnc1-c1ccccc1N	122.9*	-5.6%	3.6%	46.9*	12.1%	11.4%
Cc1ccc(C(=O)O)c(C(=O)Nc2nc(C)cs2)c1	-7.7	5.4%	-7.0%	-2.8	0.9%	6.8%
CCN(CC)S(=O)(=O)c1ccc(-c2csc(C)n2)s1	12.6	-1.9%	-1.2%	7.4	2.8%	-5.1%
S=c1[nH]nc(Cn2c(-c3ccccn3)nc3ccccc32)n1-c1ccc2c(c1)OCCO2	84.5*	15.8µM*	?	62.5*	-8.5%	-7.9%
O=C(COC(=O)c1ccccc1)Nc1ccc(Cl)cn1	65.6	1.8%	-0.3%	15.3	13.2%	0.4%
Oc1c(C=NCc2ccccc2)sc2ccccc12	91.2*	4.7%	-5.8%	27.8*	-4.0%	-27.1%
CCn1c(O)c(C=NCc2ccccc2)sc1=S	32.9	-2.3%	-1.5%	14.9	-6.2%	-7.7%
CCc1cc2c(=O)n(-c3ccc(Br)cc3)cnc2s1	72.7	-2.7%	3.8%	16.3*	4.6%	-6.3%
COc1ccc(/C=C/c2nnc(NC(=O)CC(C)C)s2)cc1	30.1	-3.6%	2.5%	-2.4	-1.4%	3.7%
Cc1ccc(-c2nnc(-c3cccc4ccccc34)o2)cc1	.	-5.1%	.	.	.	-2.1%
CC1=CN2C(=N)/C(=C/c3ccco3)C(=O)N=C2S1	71.6*	2.9%	-19.2%	47.0*	8.0%	0.0%
O=C(CSc1ncnc2ccccc12)c1ccco1	56.6	-15.2%	-1.3%	25.1*	-11.0%	-13.2%
